In PubChem BioAssay AID588727 (Southern Research Specialized Biocontainment Screening …, 2011):
The whole screen tested about 350,000 compounds, of which about 450 (0.13%) were called active. The rule behind the calls is not given here. A selection follows. Measured potencies and affinities stand elsewhere.

test: inhibitors of VEEV TC-83 cytopathic effect, confirmation, Vero cells (AID 588727); details: VEEV TC-83 cytopathic effect inhibition, at 20 µM; stronger effect = higher value unless noted

Q: Which inhibition does the source give for `CC(CCc1ccccc1)OS(N)(=O)=O` (stereo unspecified) here?
A: 0.425% [measured here: 10K pilot screen inhibition, stronger effect = higher value]

Q: And the outcome?
A: inactive

Q: With `Cc1n[nH]c(C)c1CCNCc1ccc(OCC(O)CN2CCCCC2)cc1` (stereo unspecified) as the molecule, how does the inhibition read?
A: 0.96% (inactive)

Q: With `OC(COc1ccc(CNCCc2ccccc2F)cc1)CN1CCCCC1` (stereo unspecified) as the molecule, how does the inhibition read?
A: 4.19% (inactive)

Q: Which inhibition does the source give for `N/C(=N\OCc1ccc([N+](=O)[O-])cc1)c1ccccn1` here?
A: 0.33% (inactive)

Q: Which inhibition does the source give for `CC(=O)Nc1ccccc1C(=O)OCC(=O)c1ccccc1Cl` here?
A: 0.205% [measured here: 10K pilot screen inhibition, stronger effect = higher value]

Q: What about the outcome of the same molecule?
A: inactive

Q: With `CNC(=S)NCc1ccc2[nH]c3c(c2c1)CCCC3` as the molecule, how does the inhibition read?
A: 0.13% (inactive)

Q: For `CC(C)CC(=O)NCc1ccc2[nH]c3c(c2c1)CCCC3`, which inhibition is on record?
A: 1.23% (inactive)

Q: With `CC(C)C[C@H]1CNC(=S)N1CC1CCN(CCCCc2ccccc2)CC1` as the molecule, how does the inhibition read?
A: inactive

Q: With `COc1cccc(N2C(=O)C3CCCN3C2c2cccs2)c1` (stereo unspecified) as the molecule, how does the inhibition read?
A: 1.22% (inactive)

Q: Which inhibition does the source give for `O=C1C2CCCN2C(c2cccs2)N1c1ccc(F)cc1` (stereo unspecified) here?
A: inactive

Q: With `CN(c1ccc(OCC(=O)Nc2cc(Cl)ccc2C(=O)O)cc1)S(=O)(=O)c1ccc(F)cc1` as the molecule, how does the inhibition read?
A: 1.87% (inactive)

Q: For `CC(=O)Nc1ccc(S(=O)(=O)N(C)c2ccc(OCC(=O)Nc3ccccc3C(C)=O)cc2)cc1`, which inhibition is on record?
A: 11% (inactive)

Q: For `CC(C)CN(C(=O)COc1ccc(C(C)(C)C)cc1)C1CCS(=O)(=O)C1` (stereo unspecified), which inhibition is on record?
A: 12.2% (inactive)

Q: Which inhibition does the source give for `CN(C)N=Nc1nc2c(c(=O)n(C)c(=O)n2C)n1C` here?
A: inactive

Q: For `CN(C)N=Nc1nc2c([nH]1)c(=O)n(C)c(=O)n2C`, which inhibition is on record?
A: 1.78% (inactive)

Q: For `CN(C(=O)c1cccc(NC(=O)Cc2ccc(NC(=O)C3CCN(C(=O)C4CC4)CC3)cc2)c1)C1CCCCC1`, which inhibition is on record?
A: 0.89% (inactive)

Q: With `O=C(CSc1nccn1-c1ccc(Cl)cc1)NCc1ccc2c(c1)OCO2` as the molecule, how does the inhibition read?
A: 3.2% (inactive)

Q: Which inhibition does the source give for `CCOC(=O)Cc1nnc(Nc2cccc(O)c2)c2ccccc12` here?
A: 4.42% (inactive)

Q: Which inhibition does the source give for `O=C(Cc1c(Cl)cccc1Cl)OCc1ccccn1` here?
A: 1.24% (inactive)

Q: For `O=C(CN(CC1CCCO1)C(=O)CNS(=O)(=O)c1ccc(Cl)cc1)NCc1ccc(F)cc1` (stereo unspecified), which inhibition is on record?
A: 3.94% (inactive)

Q: With `COc1cc2nc(N3CCN(C(=O)c4ccco4)CC3)nc(N)c2cc1OC` as the molecule, how does the inhibition read?
A: 23.2% (inactive)

Q: Which inhibition does the source give for `COc1cc2nc(N3CCN(c4cc(C)ccc4C)CC3)nc(N)c2cc1OC` here?
A: inactive

Q: With `COC(=O)C1CCN(C(=O)COC(=O)CC(NC(N)=O)c2ccc(Cl)cc2)CC1` (stereo unspecified) as the molecule, how does the inhibition read?
A: 1.27% (inactive)

Q: With `CSc1nnc2c(n1)OC(c1ccc(C(=O)O)cc1)N(C(C)=O)c1ccccc1-2` (stereo unspecified) as the molecule, how does the inhibition read?
A: 0.04% (inactive)
